The text below walks through data of PubChem BioAssay (EPA / NIEHS).

For test [1], the target named is Bile acid receptor (Homo sapiens) (UniProt Q96RI1). In words: ATG_IR1_CIS: Attagene CIS-FACTORIAL HepG2 Assay for human Nuclear Receptor Subfamily 1 Group H Member 4 (NR1H4), IR1 submotif (AID 2282946). As to conditions: IR1 reporter transcription, actives raise or lower the signal. A digest of the protocol:
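Cells (human HepG2) carry transiently transfected cis-promoter reporter transcription units. Compounds are incubated 24 h, total RNA is reverse-transcribed and amplified, and labelled fragments are resolved by capillary electrophoresis. Curves use DMSO as baseline.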

The nature of test [2]: ATG_GRE_CIS: Attagene CIS-FACTORIAL HepG2 Assay for human Glucocorticoid Response Elements (GRE) (AID 2282947). As to conditions: HepG2 GRE cis-reporter, Attagene multiplex mRNA; actives raise or lower the signal. An outline of the steps:
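Assay uses human hepatoma HepG2 cells transfected with cis-promoter reporter units, exposed 24 h. mRNA from reporters detected by RT-PCR plus capillary electrophoresis; DMSO serves as negative control and baseline.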

Test [3] can be described thus: ATG_ISRE_CIS: Attagene CIS-FACTORIAL HepG2 Assay for human Interferon Regulatory Factor 1 (IRF1) binding to an Interferon-Stimulated Response Element (ISRE) (AID 2282948). As to conditions: HepG2 ISRE cis-reporter (Attagene), mRNA transcription readout; actives raise or lower the signal. An outline of the steps: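 Transfected HepG2 (multiple reporter transcription units, cis elements) dosed 24 h. RNA → oligo(dT) RT → PCR → 6-FAM primer extension → HpaI → CE. DMSO = negative control/baseline.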

Test [4] in a line: ATG_M_32_CIS: Attagene CIS-FACTORIAL HepG2 Assay for M32 Transcription Factor (Internal Marker) (AID 2282949).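 Also: background control marker of the multiplexed CIS panel rather than a real target.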 As to conditions: HepG2 Attagene cis-factorial M32 reporter, mRNA; actives raise or lower the signal. An outline of the steps: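 Following 24 h chemical exposure of HepG2 cells transiently expressing cis-promoter reporter constructs, reporter transcript levels were determined by RT-PCR with fluorescent labelling and capillary electrophoresis, then fitted bidirectionally against DMSO.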

Test [5] can be described thus: ATG_M_06_CIS: Attagene CIS-FACTORIAL HepG2 Assay for M06 Transcription Factor (Internal Marker) (AID 2282950). The conditions noted are these: HepG2 Attagene CIS-FACTORIAL M06 internal marker reporter; actives raise or lower the signal. An outline of the steps:
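Read-out is fluorescence of labelled reporter cDNA fragments resolved by capillary electrophoresis after RT-PCR. Cells: HepG2 carrying transfected cis-promoter reporter units, treated 24 h. Gain or loss of signal fitted relative to DMSO.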

The target in test [6] is Hypoxia-inducible factor 1-alpha (Homo sapiens) (UniProt Q16665). In words: ATG_HIF1a_CIS: Attagene CIS-FACTORIAL HepG2 Assay for human Hypoxia Inducible Factor 1 (HIF1A) (AID 2282951). The conditions noted are these: HepG2 Attagene cis-factorial HIF1a reporter transcription; actives raise or lower the signal. An outline of the steps:
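Endogenous-TF cis reporter readout, human HepG2 cells, 24 h incubation; mRNA detected via RT-PCR and capillary electrophoresis fluorescence; DMSO-normalised bidirectional fitting.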

Test [7] has as its target Heat shock factor protein 1 (Homo sapiens) (UniProt Q00613). The experiment in a line: ATG_HSE_CIS: Attagene CIS-FACTORIAL HepG2 Assay for human Heat Shock Transcription Factor 1 (HSE) (AID 2282953). As to conditions: HepG2 HSE cis-reporter, Attagene RNA transcription; actives raise or lower the signal. A digest of the protocol: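 HepG2, transient MRTU transfection, cis-promoter reporters (endogenous TF activity). 24 h compound. RNA → oligo(dT) RT → PCR → 6-FAM primer extension → HpaI cut → CE. Bidirectional fit vs DMSO.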

Test [8] can be described thus: ATG_MRE_CIS: Attagene CIS-FACTORIAL HepG2 Assay for human Metal Responsive Element (MRE) (AID 2282954). The conditions noted are these: HepG2 MRE cis-reporter transcription, Attagene multiplex; actives raise or lower the signal. A digest of the protocol:
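After a 24 h chemical exposure, transiently transfected HepG2 cells yield RNA whose reporter sequences are amplified, FAM-labelled and sized by capillary electrophoresis. Curves are fitted bidirectionally relative to DMSO.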

Test [9] in a line: ATG_PBREM_CIS: Attagene CIS-FACTORIAL HepG2 Assay for human Phenobarbital-responsive Enhancer Module (PBREM) (AID 2282955). As to conditions: HepG2 PBREM cis-reporter, Attagene multiplexed transcription; actives raise or lower the signal. An outline of the steps:
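Readout: reporter mRNA, fluorescent RT-PCR fragments separated by capillary electrophoresis. System: HepG2 transiently transfected with cis-regulated reporter units. Exposure: 24 h. Analysis: bidirectional, DMSO baseline.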

For test [10], the target named is Hepatocyte nuclear factor 6 (Homo sapiens) (UniProt Q9UBC0). In words: ATG_HNF6_CIS: Attagene CIS-FACTORIAL HepG2 Assay for human Hepatocyte Nuclear Factor 6 (HNF6) (AID 2282952). As to conditions: HepG2 Attagene cis-factorial HNF6 reporter transcription; actives raise or lower the signal. An outline of the steps:
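Multiplexed mRNA reporter assay in transfected HepG2; 24 h dosing; RT-PCR plus capillary electrophoresis fluorescence; DMSO-referenced bidirectional curve fitting.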

Several values for one entry are separate records, joined by “and”; a condition that tells them apart may be missing. Identical values can stand only once. Some structures have more than one record in an assay (separate samples or runs), and their calls can disagree. Activity calls are given as the source filed them. The calls were made as follows: active = hit-call score of the fitted dose curve at least 0.9, where 1 is the maximum; inactive = score below 0.9.

Hepatocyte nuclear factor 6 (Homo sapiens), sequence (Q9UBC0 whole entry, looked up): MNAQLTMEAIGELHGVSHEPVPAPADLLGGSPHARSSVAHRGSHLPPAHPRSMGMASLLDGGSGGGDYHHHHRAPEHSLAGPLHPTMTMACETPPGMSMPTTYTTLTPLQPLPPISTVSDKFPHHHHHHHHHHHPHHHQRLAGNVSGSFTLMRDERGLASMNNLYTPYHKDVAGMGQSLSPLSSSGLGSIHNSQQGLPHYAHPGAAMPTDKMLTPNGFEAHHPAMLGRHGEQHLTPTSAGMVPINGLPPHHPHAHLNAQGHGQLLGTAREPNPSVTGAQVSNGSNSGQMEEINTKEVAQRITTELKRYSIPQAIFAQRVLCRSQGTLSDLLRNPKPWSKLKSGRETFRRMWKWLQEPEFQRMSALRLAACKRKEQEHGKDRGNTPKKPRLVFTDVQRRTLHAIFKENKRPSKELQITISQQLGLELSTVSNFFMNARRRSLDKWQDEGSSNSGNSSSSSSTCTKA
Heat shock factor protein 1 (Homo sapiens), sequence (Q00613 whole entry, looked up): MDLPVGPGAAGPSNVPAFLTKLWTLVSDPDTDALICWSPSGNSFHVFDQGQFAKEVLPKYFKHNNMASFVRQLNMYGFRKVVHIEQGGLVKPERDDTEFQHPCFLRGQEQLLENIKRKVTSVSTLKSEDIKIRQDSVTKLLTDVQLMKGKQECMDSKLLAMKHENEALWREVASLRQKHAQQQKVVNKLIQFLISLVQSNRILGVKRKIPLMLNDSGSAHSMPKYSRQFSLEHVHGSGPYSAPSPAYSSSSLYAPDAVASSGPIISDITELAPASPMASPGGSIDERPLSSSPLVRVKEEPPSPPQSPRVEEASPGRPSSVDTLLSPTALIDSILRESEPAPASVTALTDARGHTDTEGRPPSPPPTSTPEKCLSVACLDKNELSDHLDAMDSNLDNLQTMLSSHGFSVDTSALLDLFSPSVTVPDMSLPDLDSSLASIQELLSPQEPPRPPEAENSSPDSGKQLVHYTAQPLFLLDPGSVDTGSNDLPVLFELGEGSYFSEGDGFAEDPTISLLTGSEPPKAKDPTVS
Bile acid receptor (Homo sapiens), sequence (Q96RI1 whole entry, looked up, the tested form may be a part): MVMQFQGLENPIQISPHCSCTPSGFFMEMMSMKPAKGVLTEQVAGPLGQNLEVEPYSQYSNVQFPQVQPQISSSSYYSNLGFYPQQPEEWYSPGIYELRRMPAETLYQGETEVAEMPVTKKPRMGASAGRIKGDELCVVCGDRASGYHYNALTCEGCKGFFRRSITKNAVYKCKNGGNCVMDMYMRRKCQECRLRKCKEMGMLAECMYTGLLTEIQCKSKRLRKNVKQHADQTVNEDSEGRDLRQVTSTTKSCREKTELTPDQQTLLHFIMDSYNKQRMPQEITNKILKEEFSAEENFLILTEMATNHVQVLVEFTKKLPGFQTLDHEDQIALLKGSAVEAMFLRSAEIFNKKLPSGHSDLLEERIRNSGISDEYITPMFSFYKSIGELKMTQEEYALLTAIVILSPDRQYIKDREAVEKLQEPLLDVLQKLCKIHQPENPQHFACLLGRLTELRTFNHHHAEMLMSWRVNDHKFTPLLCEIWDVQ
Hypoxia-inducible factor 1-alpha (Homo sapiens), sequence (Q16665 whole entry, looked up): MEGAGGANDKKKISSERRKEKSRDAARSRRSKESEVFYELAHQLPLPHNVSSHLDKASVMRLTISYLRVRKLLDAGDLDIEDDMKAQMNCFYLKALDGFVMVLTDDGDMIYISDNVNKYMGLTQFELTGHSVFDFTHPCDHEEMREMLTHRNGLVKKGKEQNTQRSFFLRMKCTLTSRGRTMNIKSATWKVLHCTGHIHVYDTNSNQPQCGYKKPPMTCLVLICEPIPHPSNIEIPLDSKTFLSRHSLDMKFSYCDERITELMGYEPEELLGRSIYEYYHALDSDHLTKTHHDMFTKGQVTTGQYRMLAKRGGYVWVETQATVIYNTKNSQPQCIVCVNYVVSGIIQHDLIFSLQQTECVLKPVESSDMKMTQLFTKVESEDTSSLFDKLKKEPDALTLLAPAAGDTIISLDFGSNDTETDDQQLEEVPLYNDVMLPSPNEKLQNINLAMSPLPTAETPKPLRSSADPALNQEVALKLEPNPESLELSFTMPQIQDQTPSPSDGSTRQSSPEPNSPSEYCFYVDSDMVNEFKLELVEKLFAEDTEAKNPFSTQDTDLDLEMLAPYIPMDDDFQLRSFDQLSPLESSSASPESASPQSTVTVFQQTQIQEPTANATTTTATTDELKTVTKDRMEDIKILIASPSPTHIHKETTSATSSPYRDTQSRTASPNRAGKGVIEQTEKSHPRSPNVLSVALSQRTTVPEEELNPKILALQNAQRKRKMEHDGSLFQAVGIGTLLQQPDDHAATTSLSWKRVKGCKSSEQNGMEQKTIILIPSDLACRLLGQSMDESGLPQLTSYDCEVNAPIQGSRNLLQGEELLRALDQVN

One may read the AC50 as the concentration at which the activity in the assay is half-maximal. On to `C=C(C)C(=O)[O][Sn]([CH2]CCC)([CH2]CCC)[CH2]CCC`, for which the AC50 was 0.0112 µM (active) in test [1], 612 nM (active) in [3], 0.68 µM (active) in test [7] and 0.412 µM (active) in test [8]. Moreover, the compound was called inactive in [2], in test [4], in [5], in test [6] and in [9].

As to `O=C(Cc1ccccc1)c1ccccc1`, the outcome in test [1], in test [2], in test [4], in test [5], in test [6] and in test [10] was inactive. Moreover, the outcome in test [7], in [8] and in test [9] was inactive.

As for `O=C(O)C(F)(F)C(F)(F)C(F)(F)C(F)(F)C(F)(F)C(F)(F)F`, the outcome in test [1], in test [3], in test [4], in test [5], in test [6] and in test [10] was inactive. Moreover, the compound was called inactive in test [7], in test [8] and in test [9].

Consider `CCN1CCC2(CC1)COc1cc3c(cc12)N(C(=O)c1ccc(-c2ccc(-c4nnc(C)o4)cc2C)cc1)CC3`, for which the compound was called inactive in test [1], in [3], in test [4], in test [5], in [6] and in test [7]. Further, the compound was called inactive in test [8] and in test [9].

In the case of `CCOP(=S)(OCC)Oc1nc(Cl)c(Cl)cc1Cl`, the half-maximal activity concentration (AC50) in [1] is 26.4 µM (active); in [8] it was 100 µM (active). Further, the call in test [2], in test [4], in test [5], in test [6], in test [7] and in test [9] was inactive.

In the case of `O=C1CCCN1`, the result in [1], in [2], in [4], in [5], in test [6] and in [10] was inactive. Also, the compound was classed as inactive in test [7], in [8] and in test [9].

With `O=[N+]([O-])c1c(Cl)c(Cl)cc(Cl)c1Cl`, the compound was classed as inactive in test [1], in test [3], in test [5], in test [6], in test [10] and in test [7]. Besides, the compound was classed as inactive in test [8]. Moreover, the concentration at half-maximal activity (AC50) in test [4] is 0.0842 µM (active).

For `Nc1ccc(Cl)cc1C(=O)c1ccccc1`, the result in test [1], in test [2], in [4], in test [5], in test [6] and in test [10] was inactive. The compound was called inactive in [7]. In addition, the AC50 in test [8] is 25.6 µM (active).

As to `CC(C)(c1ccccc1)c1ccc(O)c(C(C)(C)c2ccccc2)c1`, the half-maximal activity concentration (AC50) in [1] was 2.78 µM (active); in test [6] it was 11.1 µM (active); in test [7], 17.9 µM (active); in [8] it was 13.3 µM (active); in test [9], 0.42 µM (active). Besides, the compound was classed as inactive in test [2], in test [4] and in test [5].

As to `ClC1=C(Cl)[C@]2(Cl)[C@@H]3[C@@H](Cl)[C@@H](Cl)C[C@@H]3[C@@]1(Cl)C2(Cl)Cl`, the result in [1], in test [2], in test [3], in [4], in test [5] and in [6] was inactive. Moreover, the compound was classed as inactive in test [7], in test [8] and in test [9].

As to `O=C(O)Cc1ccccc1`, the compound was classed as inactive in test [1], in test [3], in test [4], in test [5], in test [6] and in [7]. Further, the compound was classed as inactive in test [8] and in test [9].

Consider `COP(=O)(OC)O/C(=C\Cl)c1cc(Cl)c(Cl)cc1Cl`, for which the compound was classed as inactive in test [1], in [4], in test [5] and in test [10]. In addition, the AC50 is 47000 nM (active) in test [3], 100 µM (active) in [6], 153 µM (active) in test [7] and 100 µM (active) in test [8].

`Fc1ccc(C2(Cn3cncn3)OC2c2ccccc2Cl)cc1` (stereo not given): the compound was classed as inactive in [1], in test [2], in test [4], in test [5], in [6] and in test [10]. Moreover, the compound was classed as inactive in test [7], in test [8] and in test [9].

Turning to `N#CCc1ccc(Cl)cc1`, the outcome in [1], in [2], in test [4], in [5], in test [6] and in test [10] was inactive. Also, the outcome in test [7] and in test [8] was inactive.

Take `N#CCCO`: the compound was called inactive in test [1], in test [2], in test [4], in [5], in test [6] and in [10]. Further, the compound was called inactive in [7] and in [8].

Turning to `CCC(=O)c1ccccc1`, the outcome in [1], in test [3], in [4], in [5], in [6] and in test [10] was inactive. Besides, the compound was called inactive in test [7], in test [8] and in [9].

For `CCOP(OCC)OCC`, the compound was classed as inactive in [1], in [3], in [4], in test [5], in test [6] and in [10]. The compound was classed as inactive in [7], in [8] and in [9].

On to `CCC1(c2ccc(N)cc2)CCC(=O)NC1=O` (stereo not given), for which the result in test [1], in test [2], in test [4], in test [5], in test [7] and in test [8] was inactive.

Regarding `CC(C)(C)c1cc(O)ccc1O`, the call in [1], in test [2], in test [3], in test [4], in test [5] and in [9] was inactive. In addition, the concentration at half-maximal activity (AC50) in test [7] is 187 µM (active); in test [8] it was 120 µM (active).

Regarding `C(=NC1CCCCC1)=NC1CCCCC1`, the call in test [1], in [4], in test [5], in [6], in [10] and in test [7] was inactive. The half-maximal activity concentration (AC50) is 33.4 µM (active) in [8] and 8.4 µM (active) in [9].

Consider `CN(C)N=O`, for which the compound was classed as inactive in [1], in [2], in test [4], in [5], in test [6] and in test [10]. Further, the outcome in test [7], in test [8] and in test [9] was inactive.

On to `OCc1ccco1`, for which the compound was called inactive in test [1], in test [3], in test [4], in test [5], in test [6] and in [10]. Also, the result in [7], in test [8] and in [9] was inactive.

As to `CCC[CH2][Sn]([Cl])([Cl])[Cl]`, the compound was classed as inactive in test [1], in test [2], in test [3], in test [4], in test [5] and in test [6]. Also, the call in test [7], in test [8] and in test [9] was inactive.

For `Oc1cccc2cccnc12`, the outcome in [1], in [3], in test [4], in test [5], in test [10] and in test [7] was inactive. For the same compound, the result in test [8] and in test [9] was inactive. Moreover, the AC50 in test [8] was 148 µM (active).

As to `O=C(O)C(F)(F)C(F)(F)C(F)(F)C(F)(F)C(F)(F)C(F)(F)C(F)(F)C(F)(F)C(F)(F)C(F)(F)F`, the outcome in test [1], in test [4], in test [5], in test [6], in test [7] and in [9] was inactive. The AC50 in test [3] was 44.5 µM (active) and 20.1 µM (active); in test [4], 160 µM (active); in test [5] it was 76.2 µM (active); in [6], 23.2 µM (active); in test [7], 14.9 µM (active); in test [8] it was 23.2 µM (active) and 15.5 µM (active). Besides, in test [9], the half-maximal activity concentration (AC50) was 70.8 µM (active).
